Experimental data: PubChem BioAssay AID1851 (National Center for Advancing Translational Sciences (NCATS), 2009)
The whole screen tested about 16,000 compounds, of which about 5,700 (36%) were called active. About 24% were inconclusive and are not listed. This is one part of the list. Unmarked numbers belong to inactive results. Calls follow the shape of the dose curve; as a rule, active = well fitted curve in the direction sought with a large enough effect; inconclusive = small, poorly fitted or top-dose-only effect, or effect the other way; inactive = no such curve, though single readings can be large or run the other way.
% is scaled to controls: 0 for no effect and ±100 for the full control effect.

What follows are molecules tested against Cytochrome P450 1A2 (Homo sapiens) (UniProt P05177) (assay: Cytochrome panel assay with activity outcomes). Conditions: recombinant CYP, pro-luciferin dealkylation, luminescence, p450-cyp1a2; series mostly up to 57.1 µM.
Cytochrome P450 1A2 (Homo sapiens), sequence (P05177 whole entry, looked up): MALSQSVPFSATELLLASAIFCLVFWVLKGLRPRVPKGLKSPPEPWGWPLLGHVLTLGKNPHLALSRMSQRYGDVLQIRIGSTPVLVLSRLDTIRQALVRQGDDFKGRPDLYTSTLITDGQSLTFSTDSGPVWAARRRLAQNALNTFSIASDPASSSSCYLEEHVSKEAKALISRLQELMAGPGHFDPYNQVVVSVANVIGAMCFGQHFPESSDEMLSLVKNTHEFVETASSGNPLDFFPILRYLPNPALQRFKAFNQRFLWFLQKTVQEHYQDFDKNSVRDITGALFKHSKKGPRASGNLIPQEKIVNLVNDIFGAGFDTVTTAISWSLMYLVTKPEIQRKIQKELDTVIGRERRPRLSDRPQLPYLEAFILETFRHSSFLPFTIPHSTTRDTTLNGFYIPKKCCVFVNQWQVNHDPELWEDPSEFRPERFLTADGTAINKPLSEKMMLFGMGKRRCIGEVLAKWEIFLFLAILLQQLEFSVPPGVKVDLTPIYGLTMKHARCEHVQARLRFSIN
With `c1csc(CN2CCCC3(CCNCC3)C2)n1` the AC50 was “inactive”.
With `CC(C)COc1ccc(C2(C#N)CC[N+](C)(C)CC2)cc1` the AC50 was “inactive”.
Molecule `Cc1ncc([N+](=O)[O-])n1CCN=[N+]=[N-]` has an activity, negative = inhibition of -9.71% [at 11.4 µM].
`CCN1C[C@]2(C)CC[C@H](OC)[C@@]34[C@@H]2[C@H](OC(C)=O)[C@]2(OCO[C@@]25C[C@@H](OC)[C@@H]2C[C@@]3(O)[C@H]5[C@@H]2OC)[C@H]14` was tested, and the AC50 was “inactive”.
Molecule `C1C[C@@H]2CN(CCCN3CCOCC3)[C@@H](C1)O2` has an activity, negative = inhibition of -10.8% [at 11.4 µM].
`COC(=O)C1=CCCN(C)C1` was tested, and the AC50 was “inactive”.
For `C/C(O)=C(/C#N)C(=O)Nc1cc(Br)ccc1Br`, the AC50 was 2510 nM (active).
`C[N+]1(C)[C@@H]2CC(OC(=O)[C@@H](CO)c3ccccc3)C[C@@H]1[C@H]1O[C@H]12` (some centres not stated) gave an activity, negative = inhibition of -22.8% [at 11.4 µM].
`CC(C)CCC1(CCN)C(=O)NC(=O)NC1=O` was tested, and the activity, negative = inhibition was -13.1% [at 11.4 µM].
With `CO[C@H]1[C@H](O)[C@H](O[C@@H]2[C@H](Oc3cccc4c(O)c5c(=O)oc6ccc(C)c7c(=O)oc(c34)c5c67)O[C@@H](C)[C@H](O)[C@H]2O)O[C@@H](C)[C@@H]1O` the activity, negative = inhibition was -16.6% [at 11.4 µM].
In the case of `C[C@]12CC[C@H]3c4ccc(O)cc4CC[C@@H]3[C@H]1CC[C@@H]2OC(=O)CCc1ccccc1`, the activity, negative = inhibition is reported as -13.8% [at 2.29 µM].
In the case of `N[C@@H]1C=CC=C(C(=O)O)C1`, the AC50 is reported as “inactive”.
`C[C@@]12CCC(=O)C=C1C=C[C@H]1[C@H]3CC[C@](O)(CCC(=O)O)[C@]3(C)CC[C@@H]12` was tested, and the activity, negative = inhibition was -8.24% [at 25.6 µM].
For `CN1CCN(c2cc(N3CCCC3)c([N+](=O)[O-])cc2F)CC1`, the AC50 was 355 nM (active).
In the case of `C=CCn1c(O)c(C(CC)=NC2CC2)c(=O)[nH]c1=O`, the AC50 is reported as 708 nM (active).
`N=C1c2ccccc2CN1NC(=O)c1ccc(F)cc1` was tested, and the AC50 was “inactive”.
In the case of `COc1ccc(-n2nc(C(F)(F)F)cc2-c2ccc(Cl)cc2)cc1`, the AC50 is reported as 501 nM (active).
With `CN1CCN(c2ncc3ncc(=O)n(C)c3n2)CC1` the AC50 was 12600 nM (active).
In the case of `COCCNC(=S)NC1CC2CCCC(C1)N2Cc1cccs1` (configuration not stated), the AC50 is reported as “inactive”.
`O=c1ccc2[nH]cc(C3=CCNCC3)c2[nH]1` was tested, and the AC50 was “inactive”.
`CN1CCc2cc3c(cc2[C@@H]1O)OCO3` was tested, and the activity, negative = inhibition was -10.2% [at 25.6 µM].
With `OC(Cn1c2ccccc2c2ccccc21)C[n+]1ccccc1` (configuration not stated) the AC50 was 3160 nM (active).
With `Ic1cncc(OC[C@@H]2CCN2)c1` the AC50 was 398 nM (active).
With `CCNC[C@H](O)c1cccc(O)c1` the activity, negative = inhibition was 4.57% [at 25.6 µM].
For `Cc1ccc(C2CC(=O)C(C=NCCN3CCN(C(=O)Cc4ccccc4)CC3)=C(O)C2)cc1` (configuration not stated), the AC50 was “inactive”.
In the case of `CN1C(=O)C(=Cc2ccc(N3CCCCCC3)o2)C(=O)N(C)C1=S`, the AC50 is reported as 1580 nM (active).
`N[C@@]1(C(=O)O)CC[C@H](C(=O)O)C1` was tested, and the AC50 was “inactive”.
For `Cc1nnc2ccc(-c3cccc(C(F)(F)F)c3)nn12`, the AC50 was 79.4 nM (active).
`COc1cc(-c2ccc(=O)[nH]n2)ccc1OC(F)F` was tested, and the AC50 was 2510 nM (active).
For `Cc1c(C(=O)c2ccc3ccccc3c2)c2cccc3c2n1[C@H](CN1CCOCC1)CO3`, the AC50 was “inactive”.
For `CCCN(CCC)[C@@H]1CCc2cccc(O)c2C1`, the AC50 was “inactive”.
`O=C1CCCN1CC#CCN1CCCC1` was tested, and the AC50 was “inactive”.
For `CC(=O)[C@@H]1CC[C@@H]2[C@@H]3CC=C4C[C@H](OS(=O)(=O)O)CC[C@@]4(C)[C@H]3CC[C@]21C`, the AC50 was “inactive”.
With `C[C@@H]1O[C@@H](O[C@H]2C[C@@H](O)[C@]3(CO)[C@@H]4[C@@H](O)C[C@]5(C)[C@H]([C@@H]6COC(=O)C6)CC[C@@]5(O)[C@H]4CC[C@@]3(O)C2)[C@H](O)[C@H](O)[C@@H]1O` the AC50 was “inactive”.
For `C[C@@H](N)Cn1ccc2cc(F)c(Cl)cc21`, the AC50 was 50.1 nM (active).
With `Nc1ccc(CCN2CCN(c3cccc(C(F)(F)F)c3)CC2)cc1` the AC50 was 10000 nM (active).
`CC1=NCCc2c1[nH]c1cc(O)ccc21` was tested, and the AC50 was 12600 nM (active).
`CN1[C@@H]2CCC[C@H]1CC(=O)C2` was tested, and the AC50 was “inactive”.
`CC[C@H]1CN2CCc3cc(OC)c(OC)cc3[C@H]2C[C@@H]1C[C@H]1NCCc2c1[nH]c1ccc(O)cc21` gave an activity, negative = inhibition of -7.35% [at 11.4 µM].
`C[C@]12CC[C@H](O)C[C@@H]1CC[C@H]1[C@H]2CC[C@]2(C)C(=O)CC[C@@H]12` was tested, and the AC50 was “inactive”.
`COc1ccc2cc1Oc1ccc(cc1)C[C@H]1c3cc(c(OC)cc3CCN1C)Oc1c(OC)c(OC)cc3c1[C@@H](C2)N(C)CC3` gave an activity, negative = inhibition of 2.06% [at 2.29 µM].
For `C=CCN1CCC2(C)c3cc(O)ccc3C[C@H]1[C@H]2C`, the AC50 was “inactive”.
With `CCCn1c(C)c(C(=O)c2ccc3ccccc3c2)c2ccccc21` the AC50 was 6310 nM (active).
With `CCN1C[C@]2(C)CC[C@H](O)[C@@]34[C@@H]5CC6[C@@H](OC)C[C@@](O)([C@@H]5[C@@H]6O)[C@H](C[C@@H]23)[C@H]14` the AC50 was “inactive”.
`CC[C@H]1CN2CC[C@@H]1C[C@H]2[C@@H](O)c1ccnc2ccc(OC)cc12` was tested, and the AC50 was “inactive”.
For `C[N+]1(C)[C@@H]2CC[C@H]1CC(OC(=O)[C@@H](CO)c1ccccc1)C2` (some centres not stated), the AC50 was “inactive”.
For `CN(C)CCOC(=O)COc1ccc(Cl)cc1`, the AC50 was 10000 nM (active).
`Cc1nc2sccc2c(=O)n1-c1ccccc1Cl` was tested, and the AC50 was “inactive”.
In the case of `COC(=O)c1cc2c(cn1)[nH]c1ccccc12`, the AC50 is reported as 631 nM (active).
`[N-]=[N+]=CC(=O)CC[C@H](N)C(=O)O` gave an activity, negative = inhibition of -10.9% [at 11.4 µM].
In the case of `CCCN(CCC)[C@@H]1CCc2ccc(O)cc2C1`, the AC50 is reported as “inactive”.
`C[C@H]1[C@H](NC(=O)/C(=N/OC(C)(C)C(=O)O)c2csc(N)n2)C(=O)N1S(=O)(=O)O` (stereo in doubt) was tested, and the AC50 was “inactive”.
`CCN1C[C@]2(C)CC[C@@H](O)[C@]34[C@@H]5CC6[C@@H](OC)C[C@@](O)([C@H]5[C@@H]6O)[C@@H](C[C@@H]23)[C@H]14` was tested, and the AC50 was “inactive”.
With `Oc1ccc2[nH]cc(CCCCN3CC=C(c4ccccc4)CC3)c2c1` the AC50 was 31600 nM (active).
`Nc1nc2[nH]c(=O)cnc2c(=O)[nH]1` was tested, and the AC50 was “inactive”.
In the case of `CCOCCN1CCC(OC(C)=O)C(C)C1` (configuration not stated), the AC50 is reported as “inactive”.
`Cc1c2cc[n+](CCN3CCCCC3)cc2c(C)c2c1[nH]c1ccc(O)cc12` was tested, and the AC50 was 2510 nM (active).
With `O=C(O)CP(=O)(O)c1ccc(Cl)cc1` the AC50 was “inactive”.
`C[C@H](c1ccccc1)N1CCN([C@@H](C)c2ccccc2)CC1` was tested, and the activity, negative = inhibition was -16% [at 2.29 µM].
With `Cn1c(=O)c2[nH]cnc2n(C)c1=O` the AC50 was “inactive”.
For `CC[C@@H]1[C@@H]2C[C@H]3[C@H]4N(C)c5ccccc5[C@@]45C[C@@H]([C@@H]2[C@@H]5O)N3[C@H]1O`, the AC50 was “inactive”.
`O=C(C[C@H](c1ccccc1)c1c(O)c2ccccc2oc1=O)c1ccccc1` was tested, and the activity, negative = inhibition was -12.6% [at 2.29 µM].
In the case of `CC(C)CCC[C@@H](C)[C@@H]1CC[C@@H]2[C@H]3CC[C@H]4C[C@@H](N)CC[C@@]4(C)[C@@H]3CC[C@]21C`, the activity, negative = inhibition is reported as 3.33% [at 11.4 µM].
For `CCN(CC)C1=NC(=[N+](CC)CC)c2ccccc21`, the AC50 was 15800 nM (active).
Work on `COc1cc2c3cc1Oc1cc(ccc1O)C[C@@H]1c4c(cc(OC)c(O)c4Oc4cccc(c4)C[C@H]3N(C)CC2)CC[N+]1(C)C` yielded an activity, negative = inhibition of -8.38% [at 25.6 µM].
`CC(=O)c1ccc2c(c1)N(CCCN(C)C)c1ccccc1S2` was tested, and the AC50 was 1580 nM (active).
Work on `NCC1(CC(=O)O)CCCCC1` yielded an activity, negative = inhibition of -2.98% [at 25.6 µM].
With `c1ccc(CN2CCN(Cc3ccc4c(c3)OCCO4)CC2)cc1` the AC50 was “inactive”.
`O=C(Nc1cccc(F)c1)N1CC2(CCNCC2)C1` was tested, and the AC50 was “inactive”.
For `C[C@H](N)[C@@H](O)c1ccccc1`, the AC50 was “inactive”.
`c1ccc2sc(C3(N4CCCCC4)CCCCC3)cc2c1` was tested, and the AC50 was “inactive”.
For `CCC(=O)O[C@@](Cc1ccccc1)(c1ccccc1)[C@@H](C)CN(C)C`, the AC50 was “inactive”.
`CN1CC[C@@]2(CCCN(C(=O)Oc3ccccc3)C2)C1` was tested, and the AC50 was “inactive”.
In the case of `COc1ccc2c(c1)[C@]13CCCC[C@@H]1[C@H](C2)NCC3`, the AC50 is reported as “inactive”.
With `Cc1ccc(N2C(=O)/C(=C/c3ccc(CN(CCC#N)S(C)(=O)=O)o3)C(=O)NC2=S)cc1C` the AC50 was “inactive”.
`CC(=O)OCC(=O)[C@@H]1CC[C@H]2[C@H]3CC[C@H]4C[C@@H](O)CC[C@]4(C)[C@@H]3C(=O)C[C@@]12C` was tested, and the AC50 was “inactive”.
For `C[N+]12CCC(CC1)[C@@H](OC(=O)C(O)(c1ccccc1)c1ccccc1)C2`, the AC50 was “inactive”.
For `O=C1c2ccccc2-c2cc([N+](=O)[O-])c([N+](=O)[O-])cc21`, the AC50 was 251 nM (active).
In the case of `CCOP(=O)(CN(CC)CCNP(=O)(OCC)OCC)OCC`, the AC50 is reported as “inactive”.
In the case of `NC(=O)c1ncn([C@H]2O[C@@H](CO)[C@@H](O)[C@@H]2O)n1`, the AC50 is reported as “inactive”.
In the case of `N#Cc1ccc(CN2CCC3(CC2)CCN(C(=O)Oc2ccccc2)CC3)cc1`, the AC50 is reported as “inactive”.
With `CC[C@@H]1CN2CCc3cc(OC)c(OC)cc3[C@H]2C[C@@H]1C[C@@H]1NCCc2cc(O)c(OC)cc21` the AC50 was “inactive”.
`Nc1nc(OCc2ccccc2)c2[nH]cnc2n1` was tested, and the AC50 was 1000 nM (active).
Molecule `C/C=C1\C[N@@+]2(C)CC[C@@]34C(=C(C=O)[C@H]1C[C@H]32)Nc1ccccc14` has an activity, negative = inhibition of -4.2% [at 25.6 µM].
`CNC(C)(C)Cc1ccccc1` was tested, and the activity, negative = inhibition was -1.89% [at 25.6 µM].
For `O=c1c(O)c(-c2cc(O)c(O)c(O)c2)oc2cc(O)cc(O)c12`, the AC50 was 2000 nM (active).
`COc1cc2cc(c1Cl)N(C)C(=O)C[C@H](OC(=O)C(C)C)[C@]1(C)O[C@@H]1[C@@H](C)[C@H]1C[C@](O)(NC(=O)O1)[C@@H](OC)/C=C\C=C(\C)C2` gave an activity, negative = inhibition of -7.72% [at 11.4 µM].
